Bioassay records: PubChem, National Center for Advancing Translational Sciences (NCATS)
RE007 growth inh: less growth of the S. pombe RE007 Vpr strain. S. pombe RE007 Vpr strain, BacTiter-Glo ATP luminescence, 24 h. Potency, µM (doses to about 92.2 µM), without a hit: top-dose activity change, negative = less growth, usual class: inhibitors. 0.21% of 360,000 active. AID 651644; active = well fitted falling curve with a large enough effect; inconclusive = small, poorly fitted or top-dose-only effect; inactive = no such curve, though single readings can be large or run the other way; also: nearly all actives have a fitted effect of over 50% in size
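Fission yeast RE007 carrying one integrated HIV-1 vpr copy, seeded at OD 0.01 in PMG+AL medium with 23 nL pinned compound. Grown 24 h at 30 degrees; viability read by BacTiter-Glo luminescence after 5 min.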
Sm TGR inh: inhibitors of Schistosoma mansoni thioredoxin glutathione reductase. 3% of 360,000 active. purified TGR, DTNB reduction, TNB absorbance 405 nm. Potency, µM (top dose mostly 114 µM), for inactives: top-dose activity change, negative = inhibition, most hits filed as inhibitors; also: nearly all actives have a fitted effect of over 60% in size
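First, TGR (20 nM dispensed) and NADPH were mixed with compound. Second, a 15 min room-temperature incubation followed. Third, further NADPH and then DTNB were added to start the reaction. Finally, TNB absorbance was monitored kinetically.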
HCV inhibitor: inhibitors of hepatitis C virus infection; 3.4% of 340,000 active; Potency, µM (doses to about 41.8 µM), without a hit: at the top dose activity change, negative = inhibition, usual class: inhibitors; AID 651820; Huh7.5.1 HCVcc-Cre infection, luciferase reporter, 44 h
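Compounds are dispensed onto cells plated 4 h earlier at 1,000 per well, with HCVcc-Cre virus (about 0.5 moi) added next. Following 44 h of culture, luminescent signal is measured for 15 sec after 15 min with substrate at room temperature.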
MARV entry inh: blocks Marburg virus binding to or entry into cells; Marburg virus pseudotyped entry inhibition, cell reporter; 1.8% of 300,000 active; Potency, µM (doses to about 37.8 µM), inactives show at the top dose activity change, negative = inhibition, most hits filed as inhibitors; AID 540276; calls by dose curve; tested in HEK293 cells
Lassa entry inh: inhibitors of Lassa virus binding or cell entry; Lassa virus pseudotype entry inhibition, cell reporter; Potency, µM (doses to about 37.9 µM), for the others: at the top dose activity change, negative = inhibition, hits mostly inhibitors; 1.2% of 300,000 active; AID 540256; calls by dose curve; tested in HEK293 cells; also: nearly all actives have a fitted effect of over 50% in size
FMDV antiviral: antivirals against foot and mouth disease virus. FMDV antiviral cell-based qHTS. Potency, µM (doses to about 57.9 µM), for inactives: at the top dose activity change, negative = inhibition, hits mostly inhibitors. 1.2% of 410,000 active. AID 1159524; calls by dose curve; tested in HEK293T cells; also: read-out not given here; nearly all actives have a fitted effect of over 45% in size
* = called active by the depositor; [ ] = another dose, or the depositor's remark. Most compounds without a hit are left out; they make up all but 7.2% or so of the library. Unless noted, calls follow the shape of the dose curve; as a rule, active = well fitted curve in the direction sought with a large enough effect; inconclusive = small, poorly fitted or top-dose-only effect, or another doubt; inactive = no such curve, though single readings can be large; an effect the other way counts as inactive or inconclusive. % is scaled to controls: 0 for no effect and ±100 for the full control effect; potency is read from the fitted curve at half-maximal effect.

How did CN(C)c1ccc(C(=O)OCC(=O)N2CCCC2)cc1 do in these assays?
RE007 growth inh: 27%; Sm TGR inh: -2%; HCV inhibitor: 3%; MARV entry inh: inconclusive; Lassa entry inh: -3%; FMDV antiviral: 42%

How did COc1ccc(Cl)cc1NC(=O)c1cccc(-n2cnnn2)c1 do in these assays?
RE007 growth inh: -7%; Sm TGR inh: 0%; HCV inhibitor: 10µM*; MARV entry inh: -15%; Lassa entry inh: -4%; FMDV antiviral: -22%

How did CC1(C(=O)O)NCCc2cc(O)c(O)cc21 (stereo unspecified) do in these assays?
FMDV antiviral: -13%

What do the screens show for `CC(=O)N1N=C(c2cccs2)CC1c1ccco1` (stereo unspecified)?
RE007 growth inh: 14%; Sm TGR inh: inconclusive; HCV inhibitor: 2%; MARV entry inh: -1%[46.1 µM]; Lassa entry inh: -3%[46.1 µM]; FMDV antiviral: -3%

Results for COc1ccc(CSCC(=O)N/N=C/c2ccc(OCC(=O)NCc3ccco3)cc2)cc1 ?
RE007 growth inh: 10%; Sm TGR inh: 2%; HCV inhibitor: inconclusive; MARV entry inh: inconclusive; Lassa entry inh: inconclusive; FMDV antiviral: inconclusive

Results for COc1ccc(CCNC(=O)c2sc3nc4n(c(=O)c3c2C)CCCC4)cc1OC ?
Sm TGR inh: 35µM*; Lassa entry inh: -17%[46.1 µM]; FMDV antiviral: 0%

Results for Cc1ccc(-c2nc(CS(=O)CC(=O)NCc3ccc4c(c3)OCO4)c(C)o2)cc1 (stereo unspecified) ?
RE007 growth inh: -25%; Sm TGR inh: 22µM*; HCV inhibitor: inconclusive; FMDV antiviral: -11%

How did COc1cccc(C(=O)N(Cc2ccc(C)o2)C2CCS(=O)(=O)C2)c1 (stereo unspecified) do in these assays?
Sm TGR inh: -1%; MARV entry inh: -12%[46.1 µM]; Lassa entry inh: 25%[46.1 µM]; FMDV antiviral: 4%

Results for CSc1ccc(CCNC(=O)CCCn2nc(C)c3sc4ccccc4c3c2=O)cc1 ?
Sm TGR inh: 5%; MARV entry inh: -18%[46.1 µM]; Lassa entry inh: -14%[46.1 µM]; FMDV antiviral: -18%

How did Cc1cc(-c2ccc(C(C)C)c(S(=O)(=O)N3CCN(c4ccccn4)CC3)c2)on1 do in these assays?
RE007 growth inh: 2%; Sm TGR inh: -1%; HCV inhibitor: 11µM*; FMDV antiviral: inconclusive

How did Oc1c(Br)cc(Br)cc1/C=N/c1nccs1 do in these assays?
RE007 growth inh: inconclusive; Sm TGR inh: 4µM*; HCV inhibitor: -3%; FMDV antiviral: -10%

What do the screens show for `CCCOc1ccccc1C1CC(=O)Nc2cc3c(cc21)OCCO3` (stereo unspecified)?
RE007 growth inh: -2%; Sm TGR inh: -6%; HCV inhibitor: 2.5µM*; MARV entry inh: 2.8µM*; Lassa entry inh: inconclusive; FMDV antiviral: 22µM*

Results for Cc1cc(OCC(=O)N(Cc2ccc(N(C)C)cc2)C2CCS(=O)(=O)C2)cc(C)c1Cl (stereo unspecified) ?
Sm TGR inh: 26%; MARV entry inh: inconclusive; Lassa entry inh: 1%[46.1 µM]; FMDV antiviral: -20%

What do the screens show for `O=C(c1ccc(Br)o1)N1N=C(c2ccc(Cl)cc2)CC1c1ccco1` (stereo unspecified)?
RE007 growth inh: -1%; Sm TGR inh: 45µM*; HCV inhibitor: inconclusive; MARV entry inh: -22%; Lassa entry inh: -29%; FMDV antiviral: -14%

How did Cc1ccc(C)c(S(=O)(=O)N2CCN(C(=O)C3CC3C)CC2)c1 (stereo unspecified) do in these assays?
RE007 growth inh: -1%; Sm TGR inh: -3%; HCV inhibitor: 11%; MARV entry inh: 21%; Lassa entry inh: -7%; FMDV antiviral: 0%

What do the screens show for `Cc1ccn2c(=O)nc(SCC(=O)c3ccccc3)nc2c1`?
RE007 growth inh: -3%; Sm TGR inh: -11%; HCV inhibitor: -7%[8.37 µM]; MARV entry inh: 10%; Lassa entry inh: inconclusive; FMDV antiviral: 15%

How did Cc1cc(C)n(C(C)CC(=O)NCc2ccc(N(C)C)cc2)n1 (stereo unspecified) do in these assays?
Sm TGR inh: -1%; Lassa entry inh: -6%[46.1 µM]; FMDV antiviral: -11%

What do the screens show for `COc1cccc(/C=N\NC(=O)c2ccc(Cn3cc(Br)c([N+](=O)[O-])n3)o2)c1O`?
RE007 growth inh: -8%; Sm TGR inh: 2%; HCV inhibitor: 2.8µM*; MARV entry inh: 4µM*; Lassa entry inh: 6.3µM*; FMDV antiviral: 10%

Results for C=CCOC(=O)C1=C(C)NC(=O)NC1c1ccc(N(C)C)cc1 (stereo unspecified) ?
RE007 growth inh: -11%; Sm TGR inh: 45µM*; HCV inhibitor: -12%; MARV entry inh: 15%; Lassa entry inh: 0%; FMDV antiviral: -18%

Results for O=C1C(Cl)=C(Nc2ccc3cn[nH]c3c2)C(=O)c2ccccc21 ?
RE007 growth inh: 32µM*; Sm TGR inh: 0.32µM*; HCV inhibitor: 4µM*; MARV entry inh: inconclusive; Lassa entry inh: 3.5µM*; FMDV antiviral: 20µM*

Results for c1ccc(Sc2nc(N3CCCCC3)nc(N3CCCCC3)n2)nc1 ?
RE007 growth inh: 10%; Sm TGR inh: 4%; HCV inhibitor: 10µM*; MARV entry inh: -25%; Lassa entry inh: -4%; FMDV antiviral: -9%

How did O=C(O)c1cc(-c2ccccc2)nc2ccccc12 do in these assays?
RE007 growth inh: 24%; Sm TGR inh: 11%; HCV inhibitor: -6%[8.37 µM]; MARV entry inh: -4%; Lassa entry inh: -17%; FMDV antiviral: -23%

Results for CCC(=O)c1cn(CC(=O)Nc2ccc(C)cc2)c2ccccc12 ?
RE007 growth inh: 3%; Sm TGR inh: 100µM*; HCV inhibitor: 15%; MARV entry inh: 0%; Lassa entry inh: 9%; FMDV antiviral: -6%

How did COc1ccccc1-c1cccc([C@@H]2C[C@H]3[C@H](CON3C)CN2Cc2ccccc2)c1 do in these assays?
RE007 growth inh: 0%; HCV inhibitor: 8.9µM*; FMDV antiviral: 0%

How did O=C(Nc1ccccc1O)C(c1ccccc1)c1ccccc1 do in these assays?
RE007 growth inh: 0%; Sm TGR inh: 6%; HCV inhibitor: 13µM*; MARV entry inh: inconclusive; Lassa entry inh: -29%[46.1 µM]; FMDV antiviral: inconclusive

Results for O=C(c1csnn1)N1CCC[C@@]2(CCN(Cc3ccccc3)C2)C1 ?
FMDV antiviral: -2%

How did Cc1ccc(-n2ncc3c(NCc4ccccc4)ncnc32)cc1C do in these assays?
Sm TGR inh: -2%; Lassa entry inh: inconclusive; FMDV antiviral: 41%

How did CCNS(=O)(=O)c1ccc(NC(=O)c2ccccc2OCC)cc1 do in these assays?
RE007 growth inh: -5%; Sm TGR inh: 6%; HCV inhibitor: 5.6µM*; MARV entry inh: -19%; Lassa entry inh: 12%
